# Compound activity: PubChem BioAssay, National Center for Advancing Translational Sciences (NCATS)
# PI5P4K alpha inh: blocks human PI5P4K alpha kinase activity | max response, % | 330,000 tested, 1.2% active | PI5P4Kalpha enzyme, ADP-Glo luminescence, 60 min; active compounds read low | AID 652105 | P48426; active = max response of -50% or lower; inconclusive = between -30% and -50%; inactive = -30% or higher; note: value at the top dose of about 77 µM; % is set by controls: 0 for no effect and ±100 for the full control effect
#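 qHTS, 1536-well: enzyme/substrate mix, compound by pin tool, 5 microM ATP final; RT 60 min; ADP-Glo reagents 1 (45 min) then 2 (30 min); luminescence.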
# L3MBTL1 block: blocks human L3MBTL1. Q9Y468. AlphaScreen L3MBTL1–H3K9me1 peptide binding. Potency, µM (top dose mostly 57.1 µM), for the others: top-dose activity, negative = inhibition, hits mostly inhibitors. 230,000 tested, 0.66% active. AID 485360; note: potency is the fitted concentration of half-maximal effect; % is set by controls: 0 for no effect and ±100 for the full control effect; nearly all actives have a fitted effect of over 60% in size
#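 L3MBTL1 (50 nM) pre-complexed 30 min with biotinylated H3(1-15)K9me1 peptide (75 nM), then compounds added for 30 min at room temperature; AlphaScreen streptavidin donor/nickel chelate acceptor beads (10 ug/mL final) read after 30 min dark incubation.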
# JMJD2A Tudor: JMJD2A Tudor domain (human) inhibition | O75164 | AlphaScreen JMJD2A-Tudor / H3K4me3 peptide binding | Potency, µM (series often up to 114 µM), for inactives: at the top dose activity change, negative = inhibition, actives largely listed as inhibitors | 390,000 tested, 4.4% active | AID 504339; note: potency is the fitted concentration of half-maximal effect; % is set by controls: 0 for no effect and ±100 for the full control effect; nearly all actives have a fitted effect of over 50% in size
# HP1b chromo inh: blocks HP1-beta chromodomain binding to methylated histone tails; P83916; AlphaScreen HP1-beta / biotin-H3K9me3 peptide binding; Potency, µM (doses to about 114 µM), for the others: at the top dose activity change, negative = inhibition, actives largely listed as inhibitors; 390,000 tested, 0.56% active; note: potency is the fitted concentration of half-maximal effect; nearly all actives have a fitted effect of over 70% in size
# Target sequence (P83916 whole entry, looked up): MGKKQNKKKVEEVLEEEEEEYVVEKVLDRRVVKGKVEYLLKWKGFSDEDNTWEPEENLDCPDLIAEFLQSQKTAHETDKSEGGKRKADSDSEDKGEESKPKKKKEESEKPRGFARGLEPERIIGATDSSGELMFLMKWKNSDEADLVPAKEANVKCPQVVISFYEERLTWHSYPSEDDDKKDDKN
#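 HP1-beta protein (50 nM final) preincubated 30 min at room temperature with biotinylated H3(1-18)K9me3 peptide (50 nM) in PBS pH 7.4, 0.01% Tween-20, then compound added for 30 min. AlphaScreen streptavidin donor/nickel chelate acceptor beads (10 ug/mL final), 30 min dark, luminescence read.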
# G9a inh: blocks human histone lysine methyltransferase G9a | G9a H3K9 monomethylation, AlphaScreen, 2 h | Potency, µM (titrated, usually from 102 µM), for inactives: top-dose activity, negative = inhibition, most hits filed as inhibitors | 350,000 tested, 8.8% active; note: potency is the fitted concentration of half-maximal effect; % is set by controls: 0 for no effect and ±100 for the full control effect; nearly all actives have a fitted effect of over 75% in size
# Target sequence (Q96KQ7 913-1193 limits assumed): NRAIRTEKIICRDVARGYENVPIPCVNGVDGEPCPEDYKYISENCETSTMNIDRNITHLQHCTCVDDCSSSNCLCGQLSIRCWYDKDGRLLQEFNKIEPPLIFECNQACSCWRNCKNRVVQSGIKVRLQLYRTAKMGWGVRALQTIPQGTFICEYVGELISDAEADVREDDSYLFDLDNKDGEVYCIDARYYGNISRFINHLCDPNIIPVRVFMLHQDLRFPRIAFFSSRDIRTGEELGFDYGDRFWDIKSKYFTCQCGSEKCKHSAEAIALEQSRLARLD
#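 AlphaScreen detection with an anti-monomethyl H3K9 antibody quantified product after a 2 h room-temperature reaction containing 500 nM biotinylated H3K9 peptide, 20 µM SAM and 20 nM enzyme, which had been preincubated 15 min with compound.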
# BAZ2B inh: blocks human BAZ2B; Q9UIF8; AlphaScreen BAZ2B-H3K14Ac peptide displacement; Potency, µM (doses to about 114 µM), without a hit: at the top dose activity change, negative = inhibition, hits mostly inhibitors; 360,000 tested, 4.4% active; note: potency is the fitted concentration of half-maximal effect; % is set by controls: 0 for no effect and ±100 for the full control effect; nearly all actives have a fitted effect of over 60% in size
#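 Protein-peptide AlphaScreen: BAZ2B 50 nM, b-H3K14Ac 50 nM, 1x PBS pH 7.4 + 0.01% Tween-20. Preincubation 30 min RT; cpd 30 min RT (top 110 uM); beads 20 min RT, light-protected.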
# The depositor's hits bear a star; ? = inconclusive; . = no result given; [ ] = another dose, or the depositor's remark. An excerpt weighted towards active compounds, which were near 11% of everything screened. Unless noted, calls come from the whole dose curve; as a rule, active = well fitted inhibition curve with a large enough effect; inconclusive = small, poorly fitted or top-dose-only effect; inactive = no such curve, though single readings can be large or run the other way.
SMILES,PI5P4K alpha inh,L3MBTL1 block,JMJD2A Tudor,HP1b chromo inh,G9a inh,BAZ2B inh
Cc1ccc(-n2ncc(C(=O)NCCN3CCC(Cc4ccccc4)CC3)c2C2CCN(C(=O)OC(C)(C)C)CC2)cc1,.,.,?,2%,?,-34%[57.1 µM]
COc1ccc(NC(=O)Cn2cnc3ccc(S(=O)(=O)N4CCC(C)CC4)cc3c2=O)cc1OC,.,.,-12%,21%,-16%[59 µM],-37%
CC(C)Cc1ccc(CN2CCCC(NC(=O)CCN3CCCO3)C2)cc1 (stereo unspecified),11,.,-25%,11%,79µM*,-32%
COc1ccccc1CNC(=O)CCn1c(=O)c2ccccc2n(CC(=O)Nc2ccc(C)cc2Cl)c1=O,.,.,-18%,16%,-2%[59 µM],-32%
CCOc1ccc(C(=O)c2cn(Cc3ccc(Cl)cc3)c3cc(OC)c(OC)cc3c2=O)cc1,.,.,-5%,38%,21%[59 µM],15%
COc1ccc(N2CC(C(=O)Nc3nnc(SCc4cccnc4)s3)CC2=O)cc1 (stereo unspecified),?,.,-13%,31%,50µM*,-13%
Cc1ccc(NC(=O)CN2C(=O)S/C(=C/c3ccc(-c4cc(C(=O)O)ccc4C)o3)C2=O)cc1C,.,.,11µM*,-68%,3.5µM*,11µM*
Cc1ccc(NC(=O)CCC(=O)NNS(=O)(=O)c2ccccc2)c(C)c1,?,3%,-22%[11.4 µM],-6%,50µM*,-4%[57.1 µM]
COc1ccc(CCNC(=O)c2ccc3c(c2)NC(=O)C(CSCc2cc(C)ccc2C)N3)cc1OC (stereo unspecified),.,.,.,.,1.8µM*,-34%[57.1 µM]
O=C(N/N=C/c1cccc2nccnc12)c1ccncc1,0,?,56µM*,37%,17%,18µM*
CCCn1c(CCC(=O)Nc2cc(C(=O)OC)cc(C(=O)OC)c2)nc2cccnc21,.,.,-7%,27%,-18%[59 µM],-6%
COc1ccc(N2CCCn3c2nc2c3c(=O)n(CCc3ccccc3)c(=O)n2C)cc1,1,2%,-22%,-7%,-20%[59 µM],12%
CCSc1ccccc1C(=O)N1CCN(Cc2ccc3c(c2)OCO3)CC1,.,-10%,-28%,5%,7.9µM*,5%
CCn1c(CN2CCC(C)CC2)nc2cc(NC(=O)COc3ccc(Cl)c(C)c3)ccc21,.,.,-36%,53%,3%[59 µM],-30%
CCCCOC(=O)C1C2CCC(O2)C1C(=O)OCC (stereo unspecified),9,.,-9%,22%,.,.
COc1ccccc1N1CCN(/N=C/c2cc(OC)c(OC(C)=O)c(OC)c2)CC1,-1,-7%[2.29 µM],-17%,30%,18%[0.501 µM],5%
Cc1ccc(C(=O)NC(=S)NNC(=O)c2ccccc2O)cc1,13,.,-7%,24%,?,3%
COc1ccc(N(CC(=O)NCCSCc2ccco2)S(=O)(=O)c2ccccc2)cc1,0,-19%,-34%,-14%,-41%,-34%
COc1ccc2[nH]c(C(=O)O)c(CCN3C(=O)c4ccc(C(=O)O)cc4C3=O)c2c1,-60*,.,-6%,25%,?,-4%
CCN(CC)CCOC(=O)c1ccc(NC(=O)CCCN2C(=O)/C(=C\c3cccs3)SC2=S)cc1,0,.,25µM*,?,.,20µM*
CCCc1cc2c(OC(=O)CC)c(-c3ccc(C(=O)OCC)o3)c(=O)oc2cc1OC,-65*,10%,3%,37%[57 µM],-11%[59 µM],0%
C=CCNC(=O)C1CC1(c1cccc(C)c1)c1cccc(C)c1 (stereo unspecified),5,.,-4%,19%,.,.
C#CCOCCOCCOCCNc1nc(N2CCN(C(=O)[C@H]([C@@H](C)CC)n3cc(CCCN=C(N)N)nn3)CC2)nc(N2CCN(C(=O)[C@H](Cc3ccc(O)cc3)n3cc(CCO)nn3)CC2)n1,5,5%,?,28%,45µM*,?
Cc1c2cnn(CC(=O)NCc3ccc(F)cc3)c(=O)c2c(C)n1Cc1ccccc1Cl,.,.,-3%,42%,3%[59 µM],-8%
CCOc1ccccc1C(=O)NCC(c1ccc(N(C)C)cc1)N1CCc2ccccc21 (stereo unspecified),.,.,10µM*,?,13µM*,5.6µM*
SMILES,PI5P4K alpha inh,L3MBTL1 block,JMJD2A Tudor,HP1b chromo inh,G9a inh,BAZ2B inh
CCN(Cc1ccc(N(C)C)cc1)C(C)C(=O)Nc1ccc(S(=O)(=O)N2CCCC2)cc1 (stereo unspecified),-1,?,32µM*,-27%,20%[12.7 µM],40µM*
Cc1ccc2c(c1)N(C(=O)CCC(=O)NCc1ccccc1Cl)CC(C)O2 (stereo unspecified),.,.,-23%,38%,-4%[59 µM],-16%
CC(C)[C@H](NC(=O)[C@H](Cc1ccccc1)n1c(=O)[nH]c2ccccc2c1=O)C(=O)N[C@@H](Cc1ccccc1)C(=O)O,7,37%,-13%,29%,.,4%
O=C(O)CCC(C(=O)O)n1c(O)c(C2=c3ccccc3=NC2=O)sc1=S (stereo unspecified),-15,.,-14%,0%,?,?
CCOC(=O)CSc1nc2c(sc3ccccc32)c(=O)n1Cc1ccc(OC)cc1,.,.,-8%,22%,9%[59 µM],3%
COc1ccc(N=Nc2[nH]c3ccc(C)cc3c2O)cc1,-5,-12%,4%,24%,11µM*,?
Cc1cc(C)nc(SCC(=O)NCc2ccco2)n1,2,-14%,-24%,-8%,45µM*,0%
O=C(CSc1nnc(NC(=O)c2ccccc2)s1)NCC1CCCO1 (stereo unspecified),-5,.,-10%,30%,?,-13%
COCCN1CN(S(=O)(=O)c2ccccc2)c2nc3ccccc3nc21,-1,-6%,-18%,20%,-45%[12.7 µM],2%
CCOC(=O)c1cnc(-n2nc(C)cc2C)nc1Nc1ccc(O)cc1,2,-14%,-10%,31%,?,-16%
Cc1ccc(C)c(NC(=O)C2CC=CCC2C(=O)O)c1 (stereo unspecified),-1,-4%,11%,37%,-9%[59 µM],-26%
O=C(NC1CC(=O)N(c2ccc(Cl)cc2)C1)c1cc2ccccc2o1 (stereo unspecified),.,.,-6%,-5%,3%[59 µM],-1%
COc1ccc(/C=N/N2CCN(c3ccccc3OC)CC2)cc1Br,25,1%[2.29 µM],?,-13%,3%[0.501 µM],40µM*
Cc1cccc2c(=O)cc(CSc3ccccc3NC(=O)C(C)(C)C)[nH]c12,.,.,-5%,8%[57 µM],-26%[59 µM],10%
CC(=O)NN1C(=O)/C(=C\c2ccc(C)cc2)SC1=S,.,-7%,-3%,22%,15%[59 µM],-4%
COc1ccc(NC(=O)CN(C)C(=O)Cc2ccc(-c3ccccc3)cc2)cc1,-27,-4%,100µM*,21%,?,6%
Cc1[nH]n2c(=O)cc(-c3ccc([N+](=O)[O-])cc3)nc2c1-c1ccccc1,-18,.,50µM*,-57%,.,.
COc1ccc(/C=C(\NC(=O)c2ccc(C)cc2)C(=O)NCCCn2ccnc2)cc1OC,-8,.,-29%,-11%,6%,50µM*
Cc1nc2ccn(Cc3ccco3)c(=O)c2cc1C(=O)N1CCN(c2ccc(F)cc2)CC1,.,.,-16%,79%,12%[59 µM],-12%
COc1ccc(C2NC(=O)C(C#N)=C(S)N2c2ccccc2)cc1OC (stereo unspecified),?,6%,-6%,43%,45µM*,-31%
